Experimental data from PubChem BioAssay AID748 (Sanford-Burnham Center for Chemical Genomics, 2007).
Screen size: about 96,000 compounds; about 100 (0.1%) were called active.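 The calls were made as follows: active = displacement above 50% at 20 µM plus a fluorescence interference ratio under 1.5; inactive = the rest.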 What follows is part of a selection rich in actives, with near analogues and random picks from the rest. Potency and affinity values are given separately.

What follows are molecules tested against Bcl-2-like protein 10 (Homo sapiens) (UniProt Q9HD36) (assay: Bcl-B/TR3 peptide binding disruption – biochemical, fluorescence polarization, FITC-TR3 peptide, selectivity assay for Bfl-1 inhibitor project, primary screen (AID 748;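 also: plate controls were wells without compound for no effect and wells lacking Bcl-B protein for full effect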)). Settings: FP displacement of FITC-TR3 peptide from Bcl-B; at 20 µM; active compounds read high.

displacement, inactive:
Cn1c(SCC(=O)Nc2ccc3nc(SCC(=O)N4CCCC4)sc3c2)nnc1-c1ccccc1 38.1%
Cc1ccc(-c2cc(C(F)(F)F)n3nc(C(=O)Nc4c(C)n(C)n(-c5ccccc5)c4=O)cc3n2)cc1 -12.8%
CN(C)S(=O)(=O)c1ccc(C(=O)Nc2nnc(Cc3ccccc3)s2)cc1 -6.2%
COc1ccc(OCC(=O)N/N=C/c2ccc(O[C@@H]3O[C@H](CO)[C@@H](O)[C@H](O)[C@H]3O)cc2)cc1 -3.2%
CC1CC(C)CN(C(=O)c2cc3c(s2)CCC3)C1 (centres undefined) 0.4%
CC(C)c1nnc(NC(=O)CCN2C(=O)c3ccccc3C2=O)s1 -5.9%
O=C(O)C(Cc1ccccc1)n1cccc1 (centres undefined) 3.2%
c1ccc(-c2cn3c(n2)CCc2ccc4cccnc4c2-3)cc1 -7.4%
Cc1cc(C)c(C)c(S(=O)(=O)NCC(=O)O)c1C 2.8%
Cc1cc(NC(=O)CN2CCN(S(=O)(=O)c3ccc4ccccc4c3)CC2)no1 -1%
CCCC(=O)Nc1ccc2oc(-c3ccc(OC)c(Br)c3)nc2c1 -48.6%
Cc1ccc2oc(-c3cccc(NC(=O)c4ccc(Br)o4)c3)nc2c1 -23.6%
Cc1nnc(NC(=O)COc2ccccc2)s1 -16.7%
Cc1cc(C)cc(NC(=O)Cn2cc3c(n2)CCCCC3)c1 2.8%
COc1ccc2nc(COC(=O)c3ccco3)c(C(C)=O)[n+]([O-])c2c1 10.7%
O=C(O)Cn1nc2ccccc2n1 3.4%
CN(C)S(=O)(=O)N(Cc1ccc(Br)cc1)c1ccccc1 0%
CC(=O)c1ccc2c(c1)C1C=CCC1C(c1ccncc1)N2 (centres undefined) -8.3%
CN(C)c1ccc(C2N(c3ccc(F)cc3)C(=O)C3CCCN32)cc1 (centres undefined) -12.2%
COCCn1c(SCC(=O)Nc2nc(C)c(Cl)cc2Cl)nc2ccccc21 -7.3%
Clc1ccc2nc(CN3CCCCCC3)cn2c1 -3.6%
O=C(CCN1Cc2ccccc2C1)c1ccc2c(c1)OCCO2 0.8%
Cc1ccc(SC(CC(=O)c2ccc(C)cc2)C(=O)O)cc1 (centres undefined) -5%
Cc1cc(C)nc(Nc2ccc(N3CCOCC3)cc2)n1 37.9%
c1ccc(Sc2cnc3ccccc3n2)cc1 -0.3%
CC(C)n1c(SCCCc2ccccc2)nc2c1c(=O)[nH]c(=O)n2C -3.8%
N/C(COc1ccc(F)cc1)=N\NC(=O)c1cccnc1Oc1ccccc1 12.1%
C/C(Cl)=C/Cn1c(=O)c2c(nc(Br)n2Cc2ccccc2)n(C)c1=O 4.3%
COc1ccc2nc(SCC(=O)/C(C#N)=C(\C)N)[nH]c2c1 -14.3%
O=C(CCS(=O)(=O)c1ccc(Br)cc1)N1CCN(Cc2ccccc2)CC1 -5%
COc1ccc(CC(=O)OCC(=O)Nc2ncc(Cl)cc2Cl)cc1 41.3%
CC1(C)OC(=O)C2(Cc3ccccc3N3CCCCC32)C(=O)O1 (centres undefined) 3.5%
CC(C)(C)C(=O)CSc1nccc(=O)[nH]1 2.2%
COc1ccc(S(=O)(=O)N2CCCC2C(=O)Nc2ccc(C)cc2)cc1 (centres undefined) -2%
CSCCC(NC(=O)c1ccco1)C(=O)OCC(=O)Nc1ncc(Cl)c(C)c1Cl (centres undefined) 14.7%
O=C(O)CCCNc1cc(N2CCC3(CC2)OCCO3)c2noc3c2c1C(=O)c1ccccc1-3 33.8%
COc1ccc(C(C)=O)c2c(O)cccc12 -7%
CCc1ccc2[nH]c(=O)c(C3C(C#N)=C(N)Oc4c3ccc3cccnc43)cc2c1 (centres undefined) -4.7%
C=CCN1C(=O)/C(=C2/Sc3ccccc3N2C)SC1=Nc1ccccc1C -13%
Cc1nn(Cc2cccc(C(=O)Nc3ccn(Cc4ccccc4)n3)c2)c(C)c1[N+](=O)[O-] 3.7%
COc1cccc2c1C(=O)CC2NC(=O)C(F)(F)F (centres undefined) -17.1%
c1coc(-c2nnc3sc(-c4cccs4)nn23)c1 4.7%
O=C(CNC(=O)c1ccco1)OCc1cccc(Cl)c1 -8.6%
CCOC(=O)c1ccc(NC(=O)C(C)N2C(=O)c3ccccc3C2=O)cc1 (centres undefined) 14.6%
O=C1CCCC2=C1C(c1ccco1)Nc1ccc(C(=O)c3ccccc3)cc1N2 (centres undefined) 22.2%
O=C1CC(=O)C(n2cncn2)C(c2c(F)cccc2Cl)C1 (centres undefined) 1.3%
O=C(NCc1ccco1)c1cccs1 -12.3%
CCOC(=O)c1nn(-c2ccccc2)c(=O)c2c(N)scc12 -1.6%
O=c1c(-c2ccccc2)coc2c(CN3CCCC3)c(O)ccc12 0.4%
Cc1cccc(C)c1NC(=O)CNc1ccccc1 0.2%
COc1cccc(C=Nc2ccccc2C(=O)Nc2nccs2)c1OC -10.6%
CC(C)(C)C1CCC2(CC1)Nc1cccc3cccc(c13)N2 -38%
C=CCn1c(=O)c2ccccc2n2c(SCc3cc(=O)n4ccsc4n3)nnc12 6.2%
COC(=O)c1ccccc1NC(=O)c1noc2c1CCCC2 -7.7%
CC1(C)OC(=O)C(=CNn2cnc3ccccc3c2=O)C(=O)O1 -2.6%
CC(=O)Nc1ccc(S(=O)(=O)NC2=C(N3CCN(c4ccc(F)cc4)CC3)C(=O)c3ccccc3C2=O)cc1 30.5%
CCc1c(C)nc2[nH]nc(-c3ccccc3)n2c1=O 3.2%
O=C(Cc1cccs1)Nc1nnc(CCc2ccccc2)s1 -0.1%
CSc1nc(NCc2ccco2)c2c3c(sc2n1)CN(C)CC3 0.3%
N#CCCN1CCN(CCC#N)CC1 -1.9%
c1ccc2cc(CN3CCOCC3)ccc2c1 -1.4%
O=C1C(C2=NC(C(=O)O)C3C(=O)N(c4ccccc4)C(=O)C23)=C(O)c2ccccc21 (centres undefined) -7%
Nc1nonc1OCCc1ccccc1 2.7%
COC(=O)CSc1nnc(CNS(=O)(=O)c2ccc(Cl)cc2)n1C 8.2%
